Data on ten compounds can be found in PubChem BioAssay (NCI).

Test systems include HCT-15 colon; HT29 colon; SNB-75 CNS; SNB-19 CNS; U251 CNS; PC-3 prostate; SK-MEL-5 melanoma; UACC-62 melanoma; LOX IMVI melanoma; SK-MEL-28 melanoma.
Common to all, as to assay: NCI-60 one-dose screen, 48 h (100 = growth as untreated, 0 = no growth, -100 = all killed)
Details in all cases: 10 µM unless noted

About 83,000 compounds went through this panel and 20% of them were active in at least one assay; those are over-represented in the sample as a whole.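 Single-concentration screen, 48 h exposure, 96-well plates. Endpoint: percent growth. Below 10 = active.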 Unmarked numbers belong to inactive results. Active and inactive are the calls of the source.

For the compound `c1cc(-c2ccc3c(c2)OCO3)n2nccc2n1`, the growth in the experiment with HCT-15 colon is 97.2%; with HT29 colon, 103%; in the experiment with SNB-75 CNS, 84.5%; with SNB-19 CNS it was 101%; in the experiment with U251 CNS it was 95.8%; in the experiment on PC-3 prostate, 93.9%. Further, the growth with SK-MEL-5 melanoma was 98.2%; in the experiment with UACC-62 melanoma, 113%; in the experiment with LOX IMVI melanoma it was 102%; in the experiment with SK-MEL-28 melanoma, 105%.
With `CSc1nc(-c2cc3ccccc3o2)cc(-c2ccc(Cl)cc2)c1C#N`, the growth in the experiment on HCT-15 colon was 31.1%; in the experiment with HT29 colon, -50.6% (active); with SNB-75 CNS, -36% (active); in the experiment with SNB-19 CNS, 55.1%; with U251 CNS, 6.2% (active); in the experiment on PC-3 prostate it was 22.2%. For the same compound, the growth in the experiment with SK-MEL-5 melanoma is 55.3%; with UACC-62 melanoma, -17.1% (active); in the experiment on LOX IMVI melanoma it was 16.8%; with SK-MEL-28 melanoma, 65.2%.
For `COc1ccc(/C=C/C(=O)c2cc(OC)c(OC)c(OC)c2)cc1OCc1cn(Cc2ccc(F)cc2)nn1`, the growth in the experiment on HCT-15 colon is 23.8%; with HT29 colon, 4.82% (active); in the experiment on SNB-75 CNS, 27.5%; in the experiment with SNB-19 CNS, 78.4%; in the experiment on U251 CNS, 19.3%; with PC-3 prostate it was 35.1%. Further, the growth with SK-MEL-5 melanoma is 80.8%; in the experiment on UACC-62 melanoma, 64.4%; in the experiment on LOX IMVI melanoma it was 13.3%; in the experiment on SK-MEL-28 melanoma, 87.3%.
Take `c1ccc([P+](CCC[P+](c2ccccc2)(c2ccccc2)c2ccccc2)(c2ccccc2)c2ccccc2)cc1`: the growth in the experiment on HCT-15 colon was 101%; in the experiment with HT29 colon, 66.9%; in the experiment on SNB-75 CNS, 54%; in the experiment with SNB-19 CNS, 64.4%; in the experiment on U251 CNS, 40%; with PC-3 prostate, 38%. Further, the growth in the experiment with SK-MEL-5 melanoma was 75.1%; in the experiment on UACC-62 melanoma, 62.5%; in the experiment on LOX IMVI melanoma, 86.6%; in the experiment with SK-MEL-28 melanoma, 75.1%.
Turning to `CCOP(=O)(CCN1CCN(CCCCCOc2cc3c(cc2OC)C(=O)N2CCC[C@H]2C=N3)CC1)OCC`, the growth with HCT-15 colon is 104%; with HT29 colon, 80.4%; in the experiment with SNB-75 CNS, 65.5%; in the experiment on SNB-19 CNS it was 91.5%; in the experiment with U251 CNS it was 30.1%; in the experiment with PC-3 prostate, 76.2%. Also, the growth is 83.9% with SK-MEL-5 melanoma, 94.6% in the experiment with UACC-62 melanoma, 22% with LOX IMVI melanoma and 120% with SK-MEL-28 melanoma.
With `Nc1ccc(S(=O)(=O)c2ccc(Cl)cc2)cc1`, the growth in the experiment on HCT-15 colon is 97.8%; in the experiment with HT29 colon, 98.1%; in the experiment with SNB-75 CNS, 79.7%; in the experiment with SNB-19 CNS it was 93.9%; in the experiment with U251 CNS, 105%; in the experiment on PC-3 prostate, 89.7%. In addition, the growth in the experiment on SK-MEL-5 melanoma was 95.2%; with UACC-62 melanoma it was 85.8%; in the experiment with LOX IMVI melanoma, 95.6%; with SK-MEL-28 melanoma, 102%.
On to `O=S(=O)(NCCCNc1cc(-c2cn(-c3ccccc3)nc2-c2cccc(O)c2)ccn1)c1cccc(F)c1`, for which the growth is 9.95% (active) in the experiment with HCT-15 colon; 8.11% (active) with HT29 colon; 49.5% with SNB-75 CNS; 81.6% with SNB-19 CNS; 40.1% with U251 CNS; 15.5% with PC-3 prostate. The growth was 20% with SK-MEL-5 melanoma, 50.5% in the experiment with UACC-62 melanoma, 13.7% in the experiment with LOX IMVI melanoma and 44.3% in the experiment with SK-MEL-28 melanoma.
Take `CCCCCCCCCCn1cc[n+](C)c1`: the growth is 82% with HCT-15 colon; 12.3% in the experiment with HT29 colon; -10.6% (active) in the experiment with SNB-75 CNS; 45.5% with SNB-19 CNS; 21.7% in the experiment on U251 CNS; 6.6% (active) with PC-3 prostate. The growth in the experiment on SK-MEL-5 melanoma is -33.1% (active); in the experiment with UACC-62 melanoma, 31.1%; in the experiment on LOX IMVI melanoma, 23.9%; in the experiment with SK-MEL-28 melanoma, 34.9%.
For the compound `Cc1ccc(Oc2nc3ccccc3cc2-c2nnc(Cn3c(COc4ccccc4)nc4ccccc43)o2)cc1`, the growth in the experiment on HCT-15 colon is 17.5%; in the experiment on HT29 colon, 4.53% (active); with SNB-75 CNS it was 54.9%; in the experiment with SNB-19 CNS it was 52.4%; in the experiment with U251 CNS it was 43%; in the experiment on PC-3 prostate, 46.2%. In addition, the growth with SK-MEL-5 melanoma is 80.5%; in the experiment with UACC-62 melanoma it was 50.8%; in the experiment on LOX IMVI melanoma, 19.6%; in the experiment on SK-MEL-28 melanoma it was 90.9%.
Consider `CC(=O)Nc1nc(C(=O)N2N=C(C)/C(=C/c3ccc(Cl)cc3)C2=O)cs1`, for which the growth is 100% in the experiment with HCT-15 colon; 108% in the experiment on HT29 colon; 98.3% in the experiment on SNB-75 CNS; 104% with SNB-19 CNS; 101% with U251 CNS; 98% in the experiment with PC-3 prostate. For the same compound, the growth in the experiment with SK-MEL-5 melanoma was 104%; with UACC-62 melanoma it was 111%; in the experiment with LOX IMVI melanoma it was 101%; in the experiment on SK-MEL-28 melanoma, 110%.
